The results in this text go back to a collection of fitness landscapes (doi:10.1126/science.1257360).

Over roughly 140,000 sequences, “enrichment ratio after two sorts for PhoP signalling” has its median near 0; the highest 2% begin near 11. What follows is part of a selection rich in the highest values, with near analogues and random picks from the rest.

First the molecules themselves.
B1: PhoQ; a variant is named by its letters at X, in order, P23837 (parent)
chain: MKKLLRLFFPLSLRVRFLLATAAVVLVLSLAYGMVALIGYSVSFDKTTFRLLRGESNLFYTLAKWENNKLHVELPENIDKQSPTMTLIYDENGQLLWAQRDVPWLMKMIQPDWLKSNGFHEIEADVNDTSLLLSGDHSIQQQLQEVREDDDDAEMTHSVAVNVYPATSRMPKLTIVVVDTIPVELKSSYMVWSWFIYVLSANLLLVIPLLWVAAWWSLRPIEALAKEVRELEEHNRELLNPATTRELTSLVRNLNRLLKSERERYDKYRTTLTDLTHSLKTPLXXLQXXLRSLRSEKMSVSDAEPVMLEQISRISQQIGYYLHRASMRGGTLLSRELHPVAPLLDNLTSALNKVYQRKGVNISLDISPEISFVGEQNDFVEVMGNVLDNACKYCLEFVEISARQTDEHLYIVVEDDGPGIPLSKREVIFDRGQRVDTLRPGQGVGLAVAREITEQYEGKIVAGESMLGGARMEVIFGRQHSAPKDE

The variants in the experiment derive from B1. The experiment can be described thus: enrichment ratio after two sorts for PhoP signalling (ratio (wild type AVST 3.29)); higher = more functional. As to conditions: with PhoP (E. coli).
In the case of MHTY, the enrichment ratio was at most 0.25.

LARC: the enrichment ratio was at most 0.25. With RLPH, the enrichment ratio is at most 0.25. As for TNFS, the enrichment ratio is at most 0.25. Next, RRNI: at most 0.25; GIHS: at most 0.25. Turning to YGWR, the enrichment ratio was at most 0.25. Turning to KELF, the enrichment ratio is at most 0.25. Turning to LMEL, the enrichment ratio was at most 0.25.

Regarding FVVT, the enrichment ratio was at most 0.25. Take HNCQ: the enrichment ratio is at most 0.25. On to KTSH, for which the enrichment ratio is at most 0.25. Turning to QHHI, the enrichment ratio was at most 0.25. As for GMRC, the enrichment ratio is at most 0.25.

In the case of KCST, the enrichment ratio was at most 0.25. On to KSND, for which the enrichment ratio is at most 0.25.

For the variant TCVT, the enrichment ratio was at most 0.25. Take TCST: the enrichment ratio worked out at 24.9. For the variant TCND, the enrichment ratio is 20.6. For the variant HVST, the enrichment ratio is at most 0.25. With MCTV, the enrichment ratio is at most 0.25.

For EWLV, the enrichment ratio is at most 0.25.

On to MTFH, for which the enrichment ratio was 3.3. In the case of QYHL, the enrichment ratio was at most 0.25. Next, YKTG: at most 0.25. For the variant SMFS, the enrichment ratio is at most 0.25.
